# Measurements as given in the supplement of paper PMC3334620.
# Over roughly 33,000 sequences, “E-score (-0.5 to 0.5)” has its median near -0.035; the highest 2% begin near 0.35. The sample holds the highest values, similar sequences and a random draw of the others, so the mix is not that of the screen.
# Molecular target: T1, Pdr3 (UniProt P33200)
# T1 sequence: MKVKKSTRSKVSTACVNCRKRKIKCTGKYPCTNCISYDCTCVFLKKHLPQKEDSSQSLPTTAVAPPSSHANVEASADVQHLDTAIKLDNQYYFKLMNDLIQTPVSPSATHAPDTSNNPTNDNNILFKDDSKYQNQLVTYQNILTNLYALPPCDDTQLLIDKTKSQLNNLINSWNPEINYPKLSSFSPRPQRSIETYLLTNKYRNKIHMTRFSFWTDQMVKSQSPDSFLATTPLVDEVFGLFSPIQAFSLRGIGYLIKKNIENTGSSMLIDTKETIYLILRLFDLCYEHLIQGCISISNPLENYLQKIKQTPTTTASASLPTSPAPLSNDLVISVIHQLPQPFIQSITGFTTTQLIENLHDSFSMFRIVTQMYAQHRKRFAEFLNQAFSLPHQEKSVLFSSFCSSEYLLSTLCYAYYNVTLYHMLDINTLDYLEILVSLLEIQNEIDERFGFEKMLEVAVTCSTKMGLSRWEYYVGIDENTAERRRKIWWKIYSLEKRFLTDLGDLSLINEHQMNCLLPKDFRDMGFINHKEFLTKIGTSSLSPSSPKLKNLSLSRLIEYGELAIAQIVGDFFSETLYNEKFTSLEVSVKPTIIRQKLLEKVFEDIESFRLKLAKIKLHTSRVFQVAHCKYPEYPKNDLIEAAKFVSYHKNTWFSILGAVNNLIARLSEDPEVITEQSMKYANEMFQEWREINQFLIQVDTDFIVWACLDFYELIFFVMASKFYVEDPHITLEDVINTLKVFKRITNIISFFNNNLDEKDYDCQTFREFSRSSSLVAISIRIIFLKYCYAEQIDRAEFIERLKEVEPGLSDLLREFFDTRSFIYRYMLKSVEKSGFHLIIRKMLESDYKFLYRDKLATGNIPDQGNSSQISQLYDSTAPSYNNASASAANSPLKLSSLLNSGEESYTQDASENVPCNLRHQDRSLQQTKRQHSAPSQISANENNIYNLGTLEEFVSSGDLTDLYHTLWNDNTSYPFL
# Assay: PBM E-score (8-mer binding enrichment) (E-score (-0.5 to 0.5)); higher = stronger / more preferred TF binding
# Conditions: protein concentration: 200 nM; construct: GST-full length
# Experimental: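 Universal 'all 10-mer' protein binding microarrays (Agilent AMADID 015681) probed with GST-tagged S. cerevisiae TFs (full-length or DBD) made by in vitro transcription/translation (PURExpress), about 100-200 nM. Bound TF was detected with fluorescent anti-GST. Each ungapped 8-mer (which stands for itself and its reverse complement) is scored by the PBM enrichment score (E-score), a modified Wilcoxon-Mann-Whitney statistic from -0.5 to +0.5, computed with the Universal PBM Analysis Suite. Scale: above 0.35 generally sequence-specific binding.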
row,Sequence,PBM E-score
1,CCCCCCGG,0.132
2,TCTCGGAA,0.444
3,ACACCGGA,0.357
4,AGTCCGGA,0.422
5,TGTCGTAA,-0.113
6,CCGTCTAG,0.178
7,AACTCGCT,0.0814
8,GCGGATGA,0.303
9,CACCCGTC,0.215
10,AGCTTAAG,-0.0452
11,CCGCCGCC,0.244
12,ATCCGTTA,0.364
13,CCGCGGCG,0.477
14,GTAGTGAC,0.0971
15,GATCGGTA,0.146
16,AGTCTGAT,-0.133
17,CAGTCCCG,0.273
18,GATGCGCA,0.0246
19,ATCGGAAG,0.359
20,CCACGGGG,0.335
21,CCCGGAAG,0.419
22,ACGCGGAT,0.244
23,AGGTTCCC,-0.0087
24,ACGGCCGA,0.293
25,AGCTGCTG,-0.0512

row,Sequence,PBM E-score
1,CTTACCAA,-0.108
2,AAGCGAAA,-0.0467
3,CTTGCGGA,0.137
4,ACCACAGG,-0.238
5,CCCCGGCG,0.162
6,ATCTCCGG,0.4
7,GCAACGTA,-0.192
8,TCCGCCGA,0.376
9,ATCAACGG,0.247
10,TTACGGAA,0.419
11,CCGGTCGA,0.167
12,ACCAAAAG,-0.176
13,CCGCGGGC,0.484
14,AGGGAAGA,-0.238
15,GCTACGAC,0.0127
16,GATTCCGA,0.454
17,GACGGACA,0.335
18,CATTCGGC,0.145
19,ATCGGAGC,0.275
20,AGGATCAC,-0.231
21,ATTCCCTA,0.0152
22,TCCGGGAA,0.386
23,CGGGCGTC,0.193
24,CCCACGGA,0.424
25,GTTGCCTA,0.0329

row,Sequence,PBM E-score
1,AGCGGGAC,0.185
2,AGGAAGAC,-0.246
3,ACCGGTTG,0.208
4,GCAGTCGC,-0.0644
5,GCTCGAAA,0.0413
6,CGAATCCA,0.0811
7,TGCCGACA,0.123
8,ATCCTGGC,-0.0357
9,CCCGCAGA,0.235
10,GACCGGGC,0.0834
11,CACGGATG,0.284
12,ACGGGACA,0.311
13,ATAACTGA,0.00191
14,CGTCGGAC,0.252
15,CGTCCGAA,0.208
16,ACATCCCG,0.415
17,AGGAAACA,-0.0166
18,GAGGAAAA,0.0256
19,AATCCTCA,-0.244
20,GGGACGAA,0.162
21,ACCGCGGA,0.488
22,CCCTGCTA,-0.0619
23,GAGGAACC,0.0227
24,GCGGATTA,0.204
25,ATGCGCGC,0.275

row,Sequence,PBM E-score
1,AGAGCATC,-0.0714
2,TGACGGCA,0.135
3,AAACGCGG,0.245
4,ACCTCCGG,0.402
5,CATCCGCC,0.345
6,ACAAGCAT,-0.0569
7,CAGTTCCC,0.342
8,ATAAGCTC,0.042
9,CTACCGGA,0.335
10,AGTAAAAT,-0.11
11,CATACGGA,0.359
12,ATGGAAGA,-0.243
13,AGATCACC,0.0531
14,ATATCCGG,0.384
15,CCGGGGAG,0.332
16,AGTCCGGC,0.216
17,ACAGTTCT,0.082
18,CGGACGAA,0.372
19,GCCCCGGC,0.163
20,GCAGGAAA,-0.081
21,TAGTCCCA,-0.187
22,GGGACGGA,0.33
23,GGGAATAA,0.199
24,CGGAAACC,0.425
25,GCGCCCCC,-0.146

row,Sequence,PBM E-score
1,AGCCGAGC,0.267
2,ATTTGCAG,-0.0031
3,AGCACCCT,-0.284
4,CGGAAGCC,0.416
5,AAGTGTGT,-0.187
6,AGAAGGGA,-0.323
7,CGCGGGGA,0.393
8,AATTCCCT,-0.207
9,TTGGAAAA,-0.141
10,CCTCGGAC,0.282
11,CGATCCCG,0.361
12,ACTCCGGA,0.456
13,AACTTCCT,-0.108
14,TGGCGGAA,0.359
15,CCCGGGGC,0.338
16,CGGAATTC,0.434
17,CTCTTCCC,0.0704
18,AGACAGTC,-0.0923
19,ACCGGGAG,0.144
20,ACCCGGCG,0.276
21,TATGGCGA,-0.0751
22,CAGATGCA,-0.278
23,ATCGGACG,0.209
24,CGCGAAAC,-0.00744
25,CGGAACTA,0.473

row,Sequence,PBM E-score
1,CCGGCAGA,0.229
2,GTAACGCA,0.0163
3,CATTCTCC,-0.105
4,AAGGATAC,-0.00551
5,CAGGCGTA,-0.145
6,GTGCGGCA,0.0901
7,TAGCCGCA,-0.0883
8,CCCGAATA,0.14
9,CAACGGAC,0.261
10,GGGAAGAA,-0.0436
11,ACTCCAGT,-0.118
12,AATCTTTC,0.13
13,CGATTCCC,0.181
14,GGACGGAA,0.429
15,CTCGGGAA,0.301
16,AGCGGGCA,-0.048
17,GGGAAGCA,-0.0013
18,TCAGGAAA,-0.128
19,CACCCGGA,0.412
20,AGCAGCAC,-0.129
21,AAATTGCG,0.0648
22,CGATTTCA,-0.0484
23,TCCGGACA,0.447
24,CGGAACCC,0.477
25,CATTTGTA,-0.0519

row,Sequence,PBM E-score
1,AGTTTCCA,0.0305
2,ATGGTCCG,0.387
3,TGCGGGAA,0.313
4,CCCCGGAC,0.33
5,ACCTCTTC,-0.0577
6,CTGGTTCC,0.264
7,GCGCGGAC,0.305
8,ATCCAATG,-0.208
9,ACAACGGG,0.221
10,CGTTAGAG,-0.0371
11,CAGGCCAC,0.00119
12,TGACGCAA,-0.165
13,ATCCCGAC,0.331
14,AAAAGTTG,0.00957
15,TACACGTA,-0.168
16,CTTTCCGA,0.413
17,CTTTCCAA,-0.0271
18,CCTCCGGA,0.416
19,GACCAATA,-0.0553
20,CCGGATCC,0.433
21,TACCGGGA,0.347
22,ACGGAACC,0.487
23,GGTCCGGA,0.413
24,ATCCCGAT,0.302
25,AATCGTCA,-0.112

row,Sequence,PBM E-score
1,CAGAAATC,-0.108
2,CAACGGAA,0.47
3,GCGGATAA,0.342
4,GCTCGGAC,0.297
5,CGCCGAGA,0.228
6,GGGGTCCA,-0.138
7,TGCAATAA,-0.00943
8,CTGCGTGC,-0.0812
9,GTCTCCAC,-0.208
10,ACCGGGCC,0.25
11,ATCCGCGC,0.309
12,CGGAACGC,0.466
13,CGGAAGTC,0.421
14,ACGGGACC,0.241
15,CCCTTCCC,0.0658
16,AGGGCGGG,0.25
17,CCCGGGAG,0.397
18,CTGCCGGC,0.339
19,ATATTCCA,0.128
20,CAGGATCG,0.0205
21,ACCACGGA,0.377
22,ATAGATTA,-0.0055
23,AAGCCGGC,0.366
24,CGCCGTCC,0.115
25,CAGGAAGA,0.0315

row,Sequence,PBM E-score
1,GCCGGCGC,0.372
2,ACCGGGAT,0.357
3,ACGAATGC,-0.158
4,GTGCAGTA,-0.0405
5,CATACGGC,0.143
6,GCCCGGTA,0.102
7,AAGGGATT,-0.172
8,AGCGGTAC,-0.0325
9,GAAAGCCC,0.201
10,GCGGAATA,0.398
11,CCCGGGCG,0.421
12,AAATTCCA,0.0847
13,AGCCTTTC,-0.167
14,TCGGATCA,0.303
15,AGGGTTAT,-0.0536
16,AATCCGTG,0.237
17,AGTTCCGG,0.464
18,CCGCCAGC,0.105
19,ACCCGGAT,0.31
20,GAGGAAGA,0.0527
21,CGCGCGGC,0.373
22,ATCACCCA,-0.0491
